Assay results taken from PubChem BioAssay (NCI).
This is part of a sample that, as a whole, favours compounds with a hit. Of some 83,000 tested, about 20% had one in any assay.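 Method: cells in 96-well plates; compound added at one concentration; 48 h incubation; percent growth measured; values under 10 scored active.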 A number with no mark means an inactive call. Activity calls are given as the source filed them.

What was measured:
Test in all cases: NCI-60 one-dose screen, 48 h (100 = growth as untreated, 0 = no growth, -100 = all killed)
Details in all cases: 10 µM unless noted
T-47D breast = tested on: T-47D breast
BT-549 breast = tested on: BT-549 breast
MDA-MB-435 melanoma = tested on: MDA-MB-435 melanoma
SW-620 colon = tested on: SW-620 colon
HCT-116 colon = tested on: HCT-116 colon
HCC-2998 colon = tested on: HCC-2998 colon
KM12 colon = tested on: KM12 colon
MCF7 breast = tested on: MCF7 breast

Row | Structure (SMILES) | growth (T-47D breast) | growth (BT-549 breast) | growth (MDA-MB-435 melanoma) | growth (SW-620 colon) | growth (HCT-116 colon) | growth (HCC-2998 colon) | growth (KM12 colon) | growth (MCF7 breast) [%]
1 | CN(C[C@H]1Cc2c(cccc2N2CCN(Cc3ccccn3)CC2)CN1)[C@H]1CCCc2cccnc21 | 44.6% | 81.9% | 69.6% | 51.3% | 30.8% | 94% | 51.7% | –
2 | O=S1(=O)CCC(N(/N=C/c2ccco2)c2ccccc2)C1 (stereo not drawn) | 103% | 101% | 107% | 95.4% | 97.4% | 97.6% | 103% | –
3 | N#Cc1c(-c2ccccc2)nc(SCC(=O)N2CCN(c3ccccc3)CC2)[nH]c1=O | 99.4% | 91.2% | 108% | 111% | 92.5% | 103% | 106% | –
4 | COc1ccc(-c2c(N)n[nH]c2-c2cc3c(c(OC)c2OC)OCO3)cc1 | 106% | 101% | 106% | 101% | 94.1% | 106% | 99.9% | –
5 | C=C1C(=O)O[C@H]2[C@H]1CC/C(Cn1cc(-c3cccc(Cl)c3)nn1)=C\CC[C@@]1(C)O[C@@H]21 | -43.7% (active) | -49.5% (active) | -78.6% (active) | -77.8% (active) | -84.8% (active) | -85.5% (active) | 12.9% | –
6 | CCN(CC)c1ccc2[nH]c3c(C(N)=O)cc(=O)c(=O)c=3oc2c1 | -0.924% (active) | 38.9% | -4.76% (active) | 9.8% (active) | -10.9% (active) | -5.4% (active) | 9.09% (active) | –
7 | COc1ccc2c(c1)[nH]c(=O)c1c3cc(OC)ccc3cn21 | 13.6% | 36.8% | – | -2.37% (active) | -89% (active) | 32.1% | -13.1% (active) | 14.1
8 | COc1ccc(S(=O)(=O)Nc2cc(/C=C\c3cc(OC)c(OC)c(OC)c3)cc(OC)c2OC)cc1 | 86.6% | 26.6% | -26.3% (active) | 26.4% | 5.64% (active) | 17.7% | 10% | –
9 | NC(=O)c1c(NC(=S)Nc2ccc(OC(F)(F)F)cc2)sc2c1CCC1(C2)OCCO1 | 86% | 93.8% | 81.6% | 92.9% | 98.2% | 102% | 94.6% | –
10 | C=C1C(=O)O[C@H]2[C@H]1CC/C(Cn1cc(CNC(=O)/C=C/c3c[nH]c4ccccc34)nn1)=C\CC[C@@]1(C)O[C@@H]21 | 107% | 112% | – | 49.9% | 63.8% | 118% | 98% | 42
11 | N#Cc1ccc(N2Cc3ccccc3OC3=C2C(=O)c2c(O)ccc(O)c2C3=O)cc1 | -46% (active) | -17.9% (active) | -43.9% (active) | -67.5% (active) | -44.3% (active) | 30.7% | 8.89% (active) | –
12 | Cc1cc(N)n(S(=O)(=O)c2oc(-c3ccccc3)nc2C#N)n1 | 71% | 101% | 91.8% | 48.9% | 75% | 114% | 101% | –
13 | N#Cc1c(Nc2ccccc2)nc2n(c1=O)-c1ccccc1Sc1ccccc1-2 | 55.9% | 82.3% | 82.8% | 99.2% | 82.9% | 102% | 97.9% | –
14 | COc1ccc(-c2nc(N3CCCC3=O)sc2Br)cc1OC | 89.2% | 93.2% | 93.5% | 102% | 97.4% | 108% | 92.7% | –
15 | CC(C)NCCCNC1=C(Cl)C(=O)c2ccccc2C1=O | 101% | 99.8% | -66% (active) | -30.7% (active) | 70.7% | 59.7% | 87.2% | –
16 | COc1ccc(C2=Nn3c(nnc3-n3nc(C)cc3C)SC2)cc1 | 77.6% | 18.6% | -16.1% (active) | 21.7% | 5.57% (active) | 4.24% (active) | 10% | –
17 | C=C1C(=O)O[C@H]2[C@H]1CC/C(COC(=O)NCc1ccccc1OC)=C\CC[C@@]1(C)O[C@@H]21 | 31.5% | 26.7% | 44.4% | 0.256% (active) | -26.1% (active) | 93.9% | 62.3% | –

Row | Structure (SMILES) | growth (T-47D breast) | growth (BT-549 breast) | growth (MDA-MB-435 melanoma) | growth (SW-620 colon) | growth (HCT-116 colon) | growth (HCC-2998 colon) | growth (KM12 colon) | growth (MCF7 breast) [%]
18 | COc1ccc(-c2nc3sc(-c4cc(OC)c(OC)c(OC)c4)nn3c2/C=C2/C(=O)Nc3ccc(F)cc32)cc1 | -24.9% (active) | 41.5% | -28.6% (active) | 0.989% (active) | 29.7% | -55% (active) | 13.7% | –
19 | O=c1[nH]c(NCc2ccccc2)nc2nc(Nc3ccc(NC(=S)Nc4ccccc4)cc3)nc(-c3ccc(O)cc3O)c12 | 84% | 155% | 105% | 95.6% | 99.2% | 113% | 96.3% | –
20 | COc1ccc(Nc2[nH]n3c(=O)cc(C)nc3c2C(N)=O)c(OC)c1 | 79.8% | 95.3% | 114% | 93.3% | 97.8% | 108% | 101% | –
21 | O=C(CCl)N(C1CCCCC1)C1CCCCC1 | 101% | 97.4% | 106% | 113% | 101% | 107% | 112% | –
22 | O=C(/C=C/c1cc(-c2ccc3c(c2)OCO3)n[nH]1)c1ccc2c(c1)OCO2 | 72.7% | 88% | 99.7% | 93.8% | 92.7% | 106% | 94.6% | –
23 | COc1cc(Nc2nc(N[C@H]3CCCC[C@@H]3N)nc3cc[nH]c(=O)c23)cc(OC)c1 | 83.6% | -27% (active) | 33.4% | 14.2% | 7.88% (active) | 32.1% | 7.39% (active) | –
24 | CCO/C=N/C1=C(C#N)C(c2ccc(Cl)cc2)c2c(c3ccc(C)cc3[nH]c2=O)O1 (stereo not drawn) | 78.4% | 86.7% | 90.7% | 84.6% | 82.4% | 99.5% | 97.1% | –
25 | CC(C)(C)n1cc(-c2ccnc(NCCCNS(=O)(=O)c3ccccc3)c2)c(-c2cccc(O)c2)n1 | 23.8% | 47.4% | 54.8% | 14.5% | 36.8% | 18.5% | 26.9% | –
26 | CCN(CC)CCCNc1nccc2ccc(Cl)cc12 | 106% | 92.8% | 103% | 104% | 84.9% | 106% | 111% | –
27 | COc1ccc(Cn2cc3c(c2-c2cc(OC)c(OC)c(OC)c2)CCc2cnoc2-3)cc1 | 41.2% | 41.6% | -37.3% (active) | 29.8% | 13% | 1.48% (active) | 11.1% | –
28 | OC(c1cc2cc(Br)ccc2c2cc(Br)ccc12)C1CCCCN1 (stereo not drawn) | -75.3% (active) | 69% | -78% (active) | -75% (active) | -72.7% (active) | -81.5% (active) | -91.7% (active) | –
29 | CC(C)(C)OC(=O)NC(CSCc1ccccc1)C(=O)ON1C(=O)CCC1=O (stereo not drawn) | 93.9% | 117% | 109% | 105% | 92.5% | 101% | 109% | –
30 | CCCCCCCCCCCCCCCCCCNC(=O)[C@H]1CSC(c2ccc(OC)cc2O)N1 (stereo partly drawn) | 60% | 27.4% | 25.4% | 67.3% | 39.3% | 76.7% | 27% | –
31 | O=C(Nc1ccncc1)C(=O)c1cn(S(=O)(=O)c2ccc(Br)cc2)c2ccccc12 | 41% | 41.1% | -3.46% (active) | 18.2% | 14.3% | 72% | 26.2% | –
32 | O=C(O)c1cn(C2CC2)c2cc(N3CCN(C(=O)/C=C/c4ccc(Cl)cc4)CC3)c(F)cc2c1=O | 65.5% | 50.1% | 82.5% | 102% | 74.8% | 90.4% | 82.7% | –
33 | CC(C)C(C(=O)NCCN1CCOCC1)N1C(=O)/C(=C/c2ccc(Br)cc2)SC1=S (stereo not drawn) | 94.1% | 99% | 101% | 102% | 94.8% | 107% | 99.7% | –
34 | COc1ccc(-n2c(=S)sc3c(Cl)nc(C)nc32)c(OC)c1 | 51.3% | 90.8% | 30.9% | 45.4% | 0.658% (active) | 35.4% | 25.4% | –
